This is an account of results in the supplement of paper PMC12350171.

Counter-ions that a name gives are not always drawn. Values without a mark were called inactive.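 How the source made its calls: active = AUC significantly below DMSO controls by Student t-fit with adjusted P under 0.01; inactive = not significantly reduced.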

This assay has as its system Haemophilus parainfluenzae. Briefly: growth AUC normalised to DMSO control (fraction of control); higher = less growth inhibition, active = hit call of the paper. Particulars: 20 µM. The method in brief:
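Pathogens passaged twice anaerobically were inoculated at a starting OD578 of 0.01 into pre-reduced mGAM plates with drug at 20 μM and 1% DMSO, sealed with breathable membranes. Haemophilus parainfluenzae medium was supplemented with hemin and NAD. OD578 was read hourly for 24 h, with three biological replicates. Growth-curve AUC was computed by the trapezoidal rule up to the exponential-to-stationary transition and normalised to DMSO controls on the same plate.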
`CO[C@@H]1[C@@H](O[C@@H]2O[C@H](C)[C@@H](O[C@H]3C[C@@](C)(O)[C@@H](OC(=O)CC(C)C)[C@H](C)O3)[C@H](N(C)C)[C@H]2O)[C@@H](CC=O)C[C@@H](C)[C@@H](O)/C=C/C=C/C[C@@H](C)OC(=O)C[C@H]1OC(C)=O` [Josamycin]: the “growth AUC normalised to DMSO control” value is 0.0327 (active). Next, `CC[C@H]1OC(=O)[C@H](C)[C@@H](O[C@H]2C[C@@](C)(OC)[C@@H](O)[C@H](C)O2)[C@H](C)[C@@H](O[C@@H]2O[C@H](C)C[C@H](N(C)C)[C@H]2O)[C@](C)(O)C[C@@H](C)[C@@H]2N[C@@H](COCCOC)O[C@H]([C@H]2C)[C@]1(C)O` [Dirithromycin]: 0.0968 (active). The value for `CC(=O)Nc1ccc(O)cc1` [Acetaminophen] was 0.952.

For the molecule `CCN(CC)Cc1cc(Nc2ccnc3cc(Cl)ccc23)ccc1O` [Amodiaquine dihydrochloride dihydrate], the “growth AUC normalised to DMSO control” value was 0.992. The value for `CN1C(C(=O)Nc2ccccn2)=C(O)c2sccc2S1(=O)=O` [Tenoxicam] was 0.948; that for `Cc1ncc([N+](=O)[O-])n1CC(C)O` (stereo not drawn) [Secnidazole] was 0.937. On to `NCc1ccccc1CC(=O)N[C@@H]1C(=O)N2C(C(=O)O)=C(CSc3nnnn3CC(=O)O)CS[C@H]12` [Ceforanide], for which the “growth AUC normalised to DMSO control” value was 0.0189 (active).

Take `CCN1CCN(C(=O)N[C@@H](C(=O)N[C@@H]2C(=O)N3C(C(=O)O)=C(CSc4nnnn4C)CS[C@H]23)c2ccc(O)cc2)C(=O)C1=O` [Cefoperazone dihydrate]: the “growth AUC normalised to DMSO control” value is 0.0355 (active).
